# Measured values as given in PubChem BioAssay (NCI).
# Where “and” joins values, the source holds several entries; their conditions need not be identical. Equal entries are not always repeated. This is part of a sample that, as a whole, favours compounds with a hit. Of some 83,000 tested, about 20% had one in any assay.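 Negative percent growth values reflect cell death: -40 means 40% of the cells present at the start died, and -100 means all died.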 Values without a mark were called inactive. Calls of active or inactive are those of the source. Rule for the calls: active = growth percent below 10; inactive = the rest.
# Legend:
# Assay in all cases: NCI-60 one-dose screen, 48 h (100 = growth as untreated, 0 = no growth, -100 = all killed)
# [1] = tested on: SR leukemia; details: 10 µM unless noted
# [2] = tested on: OVCAR-8 ovarian
# [3] = tested on: OVCAR-5 ovarian
# [4] = tested on: OVCAR-4 ovarian
# [5] = tested on: SK-OV-3 ovarian
# [6] = tested on: IGROV1 ovarian
# [7] = tested on: OVCAR-3 ovarian
# [8] = tested on: HS 578T breast
# [9] = tested on: T-47D breast
# [10] = tested on: BT-549 breast
# [11] = tested on: MDA-MB-435 melanoma
# [12] = tested on: SW-620 colon; details: 10 µM unless noted
# [13] = tested on: MCF7 breast
# [14] = tested on: HCT-116 colon
# [15] = tested on: HCC-2998 colon
# [16] = tested on: KM12 colon
# [17] = tested on: RPMI-8226 leukemia; details: 10 µM unless noted
# [18] = tested on: NCI/ADR-RES ovarian
compound,measurement,setting,value
CCCCOCCOP(=O)(OCCOCCCC)OCCOCCCC,growth,[1],98.9%
same,growth,[2]; 10 µM unless noted,107%
same,growth,[3]; 10 µM unless noted,105%
same,growth,[4]; 10 µM unless noted,114%
same,growth,[5]; 10 µM unless noted,101%
same,growth,[6]; 10 µM unless noted,119%
same,growth,[7]; 10 µM unless noted,118%
same,growth,[8]; 10 µM unless noted,95.5%
same,growth,[9]; 10 µM unless noted,96.2%
same,growth,[10]; 10 µM unless noted,114%
same,growth,[11]; 10 µM unless noted,101%
same,growth,[12],93.3%
same,growth,[13]; 10 µM unless noted,105%
same,growth,[14]; 10 µM unless noted,115%
same,growth,[15]; 10 µM unless noted,102%
same,growth,[16]; 10 µM unless noted,120%
N#CCC(=O)c1ccccc1,growth,[1],107%
same,growth,[17],108%
same,growth,[2]; 10 µM unless noted,96.5%
same,growth,[3]; 10 µM unless noted,105%
same,growth,[4]; 10 µM unless noted,109%
same,growth,[5]; 10 µM unless noted,105%
same,growth,[6]; 10 µM unless noted,104%
same,growth,[7]; 10 µM unless noted,102%
same,growth,[8]; 10 µM unless noted,107%
same,growth,[18]; 10 µM unless noted,104%
same,growth,[10]; 10 µM unless noted,116%
same,growth,[11]; 10 µM unless noted,101%
same,growth,[13]; 10 µM unless noted,92.6%
same,growth,[14]; 10 µM unless noted,107%
same,growth,[15]; 10 µM unless noted,71.2%
same,growth,[16]; 10 µM unless noted,90.8%
CN1CCN(c2ccc(Cl)cc2)CC1,growth,[1],56.2%
same,growth,[17],110%
same,growth,[2]; 10 µM unless noted,72.5%
same,growth,[3]; 10 µM unless noted,80.5%
same,growth,[4]; 10 µM unless noted,98.6%
same,growth,[5]; 10 µM unless noted,103%
same,growth,[6]; 10 µM unless noted,68%
same,growth,[7]; 10 µM unless noted,125%
same,growth,[8]; 10 µM unless noted,101%
same,growth,[10]; 10 µM unless noted,83.2%
same,growth,[11]; 10 µM unless noted,97.8%
same,growth,[12],46.5%
same,growth,[13]; 10 µM unless noted,62.6%
same,growth,[14]; 10 µM unless noted,31.4%
same,growth,[15]; 10 µM unless noted,105%
same,growth,[16]; 10 µM unless noted,100%
CCCN1C(=O)NC(=O)C(CC)(N2C(=O)c3c(F)c(F)c(F)c(F)c3C2=O)C1=O (centres undefined),growth,[1],-76.5% (active)
same,growth,[17],-30% (active)
same,growth,[2]; 10 µM unless noted,-56.7% (active)
same,growth,[3]; 10 µM unless noted,-88.1% (active)
same,growth,[4]; 10 µM unless noted,-43.1% (active)
same,growth,[5]; 10 µM unless noted,-25.4% (active)
same,growth,[6]; 10 µM unless noted,-77.9% (active)
same,growth,[7]; 10 µM unless noted,-96.4% (active)
same,growth,[8]; 10 µM unless noted,-24.6% (active)
same,growth,[18]; 10 µM unless noted,-28.5% (active)
same,growth,[9]; 10 µM unless noted,-52.3% (active)
same,growth,[10]; 10 µM unless noted,-78.8% (active)
same,growth,[11]; 10 µM unless noted,-60.3% (active)
same,growth,[13]; 10 µM unless noted,-76.5% (active)
same,growth,[14]; 10 µM unless noted,-78.2% (active)
same,growth,[15]; 10 µM unless noted,-87% (active)
same,growth,[16]; 10 µM unless noted,-96.2% (active)
CC(=O)OCC1OC([S-])C(OC(C)=O)C(OC(C)=O)C1OC(C)=O.[Au+].c1ccc(CN2[CH-]N(Cc3ccccc3)C(c3ccccc3)=C2c2ccccc2)cc1,growth,[2]; 4.75 µM,3.93% (active)
same,growth,[2]; 10 µM,22.3%
same,growth,[3]; 4.75 µM,24.2%
same,growth,[3]; 10 µM,72.2%
same,growth,[4]; 4.75 µM,12.6%
same,growth,[4]; 10 µM,34.2%
same,growth,[5]; 4.75 µM,-13.2% (active)
same,growth,[5]; 10 µM,70.4%
same,growth,[6]; 4.75 µM,-33.7% (active)
same,growth,[6]; 10 µM,-67.2% (active)
same,growth,[7]; 4.75 µM,-44.3% (active)
same,growth,[7]; 10 µM,-95.7% (active)
same,growth,[8]; 4.75 µM,10%
same,growth,[8]; 10 µM,28.5%
same,growth,[18]; 4.75 µM,53.3%
same,growth,[18]; 10 µM,66.5%
same,growth,[9]; 4.75 µM,-20.3% (active)
same,growth,[9]; 10 µM,-52.1% (active)
same,growth,[10]; 4.75 µM,7.95% (active)
same,growth,[10]; 10 µM,12.6%
same,growth,[11]; 4.75 µM,4.71% (active)
same,growth,[11]; 10 µM,29.4%
same,growth,[13]; 4.75 µM,0.0903% (active)
same,growth,[13]; 10 µM,-66.1% (active)
same,growth,[14]; 4.75 µM,-5.84% (active)
same,growth,[14]; 10 µM,-16.6% (active)
same,growth,[15]; 4.75 µM,16.7%
same,growth,[15]; 10 µM,-62.8% (active)
same,growth,[16]; 4.75 µM,6.84% (active)
same,growth,[16]; 10 µM,38%
C[C@]12CCc3sc(Nc4ccc(O)cc4)nc3C1=CC[C@@H]1[C@@H]2CC[C@]2(C)C(=O)CC[C@@H]12,growth,[1],9.6% (active)
same,growth,[17],-24.5% (active)
same,growth,[2]; 10 µM unless noted,35.9%
same,growth,[3]; 10 µM unless noted,117%
same,growth,[4]; 10 µM unless noted,57.1%
same,growth,[5]; 10 µM unless noted,108%
same,growth,[6]; 10 µM unless noted,13.1%
same,growth,[7]; 10 µM unless noted,-31.7% (active)
same,growth,[18]; 10 µM unless noted,68.6%
same,growth,[9]; 10 µM unless noted,10.6%
same,growth,[10]; 10 µM unless noted,45.6%
same,growth,[11]; 10 µM unless noted,35.3%
same,growth,[13]; 10 µM unless noted,3.11% (active)
same,growth,[14]; 10 µM unless noted,-72.4% (active)
same,growth,[15]; 10 µM unless noted,97.7%
same,growth,[16]; 10 µM unless noted,46.7%
Cc1cc(N)ccc1N,growth,[1],110%
same,growth,[17],77%
same,growth,[2]; 10 µM unless noted,96.1%
same,growth,[3]; 10 µM unless noted,96%
same,growth,[4]; 10 µM unless noted,104%
same,growth,[5]; 10 µM unless noted,99.9%
same,growth,[6]; 10 µM unless noted,108%
same,growth,[7]; 10 µM unless noted,102%
same,growth,[8]; 10 µM unless noted,104%
same,growth,[18]; 10 µM unless noted,105%
same,growth,[10]; 10 µM unless noted,90.4%
same,growth,[11]; 10 µM unless noted,116%
same,growth,[12],96.6%
same,growth,[13]; 10 µM unless noted,92.2%
same,growth,[14]; 10 µM unless noted,91.8%
same,growth,[15]; 10 µM unless noted,93.2%
same,growth,[16]; 10 µM unless noted,104%
C=C1C(=O)OC2/C=C(\C)CC/C=C(/C)CC(OC(=O)/C(=C/CO)CO)C12 (centres undefined),growth,[13]; 10 µM unless noted,-85% [100 µM] (active) and -68.3% [100 µM] (active)
COc1c(O)cc2c(c1OC)-c1ccc(SC)c(=O)cc1C(NC(C)=O)CC2 (centres undefined),growth,[1],5.8% (active)
same,growth,[17],0.467% (active)
same,growth,[3]; 10 µM unless noted,41.9%
same,growth,[4]; 10 µM unless noted,16.8%
same,growth,[5]; 10 µM unless noted,35.2%
same,growth,[6]; 10 µM unless noted,-44.2% (active)
same,growth,[7]; 10 µM unless noted,-34.3% (active)
same,growth,[8]; 10 µM unless noted,16%
same,growth,[10]; 10 µM unless noted,-9.83% (active)
same,growth,[11]; 10 µM unless noted,-47.2% (active)
same,growth,[12],22.9%
same,growth,[13]; 10 µM unless noted,13.3%
same,growth,[14]; 10 µM unless noted,4.98% (active)
same,growth,[15]; 10 µM unless noted,-21.5% (active)
same,growth,[16]; 10 µM unless noted,-41.1% (active)
